Compounds without any hit were thinned out: in the full panel of roughly 79,000, 15% have a hit. Calls of active or inactive are those of the source. Cut-off read from the data, not from the text of the source: active = growth inhibition above about 70%; inactive = the rest.
Tests used:
[1] = NCI Yeast Anticancer Drug Screen. Data for the rad50 strain (AID 155);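 note: 0% = growth of vehicle-only cultures of the same strain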; details: S. cerevisiae rad50 strain growth inhibition; at 50.0 µM; hits give high values
How it was run: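 Inhibition values express reduced yeast growth in compound-treated cultures relative to vehicle-treated controls.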

[2] = NCI Yeast Anticancer Drug Screen. Data for the mec2-1 strain (AID 157); details: S. cerevisiae mec2-1 strain, at 50.0 µM, hits give high values
How it was run: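 Yeast mec2-1 mutant treated with compound. Readout: growth inhibition vs vehicle controls.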

[3] = NCI Yeast Anticancer Drug Screen. Data for the sgs1 mgt1 strain (AID 161);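 note: 0% = growth of cultures given vehicle only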; details: S. cerevisiae sgs1 mgt1 strain, at 50.0 µM, hits give high values
How it was run: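 Inhibition of yeast growth, normalised to vehicle-treated controls, is reported for a strain bearing genetic alterations in DNA damage repair.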

[4] = NCI Yeast Anticancer Drug Screen. Data for the cln2 rad14 strain (AID 165);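 note: 0% = growth equal to vehicle treated cultures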; details: S. cerevisiae cln2 rad14 strain, at 50.0 µM, hits give high values
How it was run: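 cln2 rad14 yeast strain; compound exposure; growth inhibition read vs vehicle controls.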

[5] = NCI Yeast Anticancer Drug Screen. Data for the mlh1 rad18 strain (AID 175); details: S. cerevisiae mlh1 rad18 strain growth inhibition; at 50.0 µM; hits give high values
How it was run: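 Yeast w/ defined DNA-repair lesions; compound exposure; growth vs vehicle controls → % inhibition.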

[6] = NCI Yeast Anticancer Drug Screen. Data for the bub3 strain (AID 167); details: S. cerevisiae bub3 mutant strain, at 50.0 µM, hits give high values
How it was run: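 Steps: expose the mutant yeast strain to compound; grow alongside vehicle-treated cultures; measure growth; express inhibition against the vehicle cultures.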

Measured: growth inhibition

Cc1ncc2c(n1)CCC1=C2OS(=O)(=O)CC1N(C)C (stereo not given)
inactive: [1] -24.1% | [2] -0.45% | [3] -3.3% | [4] 1.6% | [5] -22.4%

Cc1nc(C)c(C(=O)NNC(=O)C[n+]2ccccc2)cc1C(=O)NNC(=O)C[n+]1ccccc1
inactive: [1] -27.6% | [2] -4.15% | [3] -11.4% | [4] 11.7% | [5] -25.1%

C=C(C)CS(=O)(=O)O
inactive: [1] -0.15% | [2] 3.45% | [3] 1.85% | [4] -13.1% | [5] 1.65%

COc1cccc(NC(=O)N/C(=C/c2ccc(N(CCC#N)CCC#N)cc2)NC(=O)c2cc([N+](=O)[O-])ccc2Cl)c1
inactive: [1] 30.8% | [2] 16% | [3] -3.15% | [4] -10.1% | [5] 36.5%

CC(=O)N1CC=CCC1
inactive: [1] -16.6% | [2] 5.85% | [3] -17.9% | [4] -7.5% | [5] -2.85%

Cc1cccc(C)c1N1C(=O)C(=O)C(c2nc3ccccc3s2)C(=Nc2cccc3c(=O)[nH][nH]c(=O)c23)C1=O (stereo not given)
inactive: [1] 30.5% | [2] 13.9% | [3] 17.6% | [4] 23.2% | [5] 23.7%

COC1OC(COS(=O)(=O)c2ccc(C)cc2)C2OC(C)(C)OC2C1OS(=O)(=O)c1ccc(C)cc1 (stereo not given)
inactive: [1] 54.9% | [2] 16.8% | [3] -4.4% | [5] 7.1%
active: [4] 84.2%

O=C(c1ccccc1)c1oc2ccc(Br)cc2c1-c1cnn(-c2ccccc2)c1
inactive: [1] 29.2% | [2] -9.5% | [3] 11.9% | [4] 15.1% | [5] 22.1%

CCCC(CNC(C)=O)(c1ccccc1)C1CCCCC1 (stereo not given)
inactive: [1] -10.7% | [2] 6.9% | [3] 3.15% | [4] 27.9% | [5] 16.1%

N#Cc1ccc(CCc2ccccc2)cc1
inactive: [1] 1.2% | [2] -3.75% | [3] 18.6% | [4] 10.4% | [5] -2.05%

COc1ccc2ccc3c(OC(C)=O)ccc(CCN(C)C(C)=O)c3c2c1OC(C)=O
inactive: [1] 19.1% | [2] 25.9% | [3] 18.9% | [4] 31.5% | [5] 4.85%

CCC[CH2][Ge]([Cl])([Cl])[CH2]CCC
inactive: [1] 28.6% | [2] 30.8% | [3] 30.9% | [4] 14.9% | [5] 33.4%

NC1CC(=O)c2sccc21 (stereo not given)
inactive: [1] 9.8% | [2] 2.15% | [3] 16.8% | [4] 9.2% | [5] 1.25%

C=C(c1nc2ccc(Cl)cc2[nH]c1=O)C(O)c1ccc(C(O)C(=O)c2nc3ccc(Cl)cc3[nH]c2=O)cc1 (stereo not given)
inactive: [1] 5.85% | [2] 4.55% | [3] -15.6% | [4] -68.8% | [5] 9.05%

Cc1n(C)nn[n+]1C
inactive: [1] 2.65% | [2] -8.35% | [3] -2.65% | [4] -24.1% | [5] -16.5%

CN(C)CC1=C(O)c2ccccc2C(=O)C1=O
inactive: [1] -0.25% | [2] -1.2% | [3] 1.1% | [4] 13.7% | [5] -4.2%

C/C(=N/NC(N)=O)C1=CCCCC1
inactive: [1] -7% | [2] 7.3% | [3] 6.35% | [4] 4.1% | [5] 7.4%

O=C1CSC(c2ccccn2)N1CCN1C(=O)CSC1c1ccccn1 (stereo not given)
inactive: [1] 7.4% | [2] -0.85% | [3] -15.9% | [4] -4.35% | [5] 6.65%

COC(=O)C1=C(C(=O)OC)P2(C)(C)OC(c3ccccc3)CN2C1(c1ccccc1)c1ccccc1 (stereo not given)
inactive: [1] 18% | [2] 9.15% | [4] -80% | [6] 0.3% | [5] 40.9%

COC(=O)C(=O)C(C(=O)C=C(C)C)C(=O)C(=O)Nc1cc(C(F)(F)F)ccc1Cl (stereo not given)
inactive: [1] -3% | [2] -1.4% | [4] -57.1% | [6] 1.15% | [5] -10.8%

CC1SC(=S)NC1=O (stereo not given)
inactive: [1] -16% | [2] -2.1% | [4] -2% | [6] -10.9% | [5] -0.8%

CCOC(=O)C(CC)(C(=O)OCC)C(C)C
inactive: [1] 15.6% | [2] 30.4% | [4] -28.1% | [6] -9.95% | [5] -6.8%

Cc1ccc(C(=O)N(C(C)C)C(C)C)cc1N=NN(C)C
inactive: [1] -10% | [2] -30.6% | [4] 12.2% | [6] -20.6% | [5] -23.7%
